Compounds with a hit are over-represented: about 21% of the library has one in this group of screens.
Cycloheximide cs: Cycloheximide Counterscreen for Small Molecule Inhibitors of Shiga Toxin; cell reporter, cycloheximide protein synthesis inhibition counterscreen; max response, %; hit rate 12% among 300,000; AID 2314, 2010; in the data active = max response mostly above about 13%, no sharp cut-off; inactive = mostly below about 14%; note: read at 38.3 µM for the half of the compounds with a filed dose; 0% is about no effect
Pf growth 96h: Primary qHTS for delayed death inhibitors of the malarial parasite plastid, 96 hour incubation. hit rate 6.9% among 320,000. AID 504834, 2011. P. falciparum luciferase reporter growth, 96 h. Potency, µM (series often up to 28.7 µM), inactives show top-dose activity change, negative = inhibition, actives largely listed as inhibitors; note: potency is the fitted concentration of half-maximal effect; % is set by controls: 0 for no effect and ±100 for the full control effect
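Cell-based qHTS: luciferase-tagged P. falciparum in erythrocytes (2% hematocrit, 0.05% parasitemia final) incubated with compounds for 96 hours, 37 C, 5% CO2; luciferase detection reagent then added and luminescence measured.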
Shiga toxin inh: A qHTS for Small Molecule Inhibitors of Shiga Toxin | Vero cells, Shiga toxin protein synthesis inhibition reporter | inhibition, % at 38.7 µM | AID 2315, 2010 | hit rate 9.2% among 290,000; in the data active = inhibition mostly above about 28%, no sharp cut-off; inactive = mostly below about 43%; note: 0% is about no effect
Pf growth 48h: Primary qHTS for delayed death inhibitors of the malarial parasite plastid, 48 hour incubation | P. falciparum luciferase growth in erythrocytes, 48 h | AID 504832, 2011 | Potency, µM (titrated, usually from 28.7 µM), inactives show top-dose activity change, negative = inhibition, actives largely listed as inhibitors | hit rate 5.9% among 310,000; note: potency is the fitted concentration of half-maximal effect; % is set by controls: 0 for no effect and ±100 for the full control effect
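Growth was read as firefly luciferase luminescence after a 48 h, 37 C, 5% CO2 exposure of compounds to reporter-bearing P. falciparum cultures (0.1% parasitemia, 2% hematocrit final) in Albumax-supplemented RPMI 1640.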
* = called active by the depositor; u = inconclusive; x = no result given; [ ] = another dose, or the depositor's remark. Unless noted, calls come from the whole dose curve; as a rule, active = well fitted inhibition curve with a large enough effect; inconclusive = small, poorly fitted or top-dose-only effect, or another doubt; inactive = no such curve, though single readings can be large or run the other way.

SMILES | Cycloheximide cs | Pf growth 96h | Shiga toxin inh | Pf growth 48h
CC(C)CC(=O)NC(=S)Nc1ccccn1 | 26* | x | 44 | 26%
O=C(N/N=C/c1cccc(Oc2ccccc2)c1)c1ccc(O)cc1O | 30 | u | 34 | 33%
Cc1ccc(OCC(=O)O/N=C(\N)c2cccnc2)cc1 | 23* | 129% | 68* | 75%
COc1ccc(S(=O)(=O)N2CCOCC2)cc1NC(=O)COc1ccccc1OC | -4 | 21% | -8 | 0%
COc1cccc(CNC(=O)C2CCN(S(=O)(=O)c3ccc4c(c3)NC(=O)CO4)CC2)c1 | -4 | u | -6 | -4%
O=C(CCSc1ccccc1)Nc1nc2c(s1)COc1ccccc1-2 | -1 | 13% | 12 | 5%
O=[N+]([O-])c1ccc(/C=N/n2cnc3ccccc32)s1 | 21 | u | 59 | 5.9µM*
CNC(=S)N1N=C(c2cccs2)CC1c1ccc(F)cc1 (stereo not drawn) | -2 | 40% | 3 | u
C#CCn1cnc2c(cnn2-c2ccc(C)c(C)c2)c1=O | 35* | u | 141* | 123%
CC1CN(C(=O)N2CCCCC2)CCN1C(=O)N1CCCCC1 (stereo not drawn) | -2 | u | -4 | 18%
Cc1ccc2[nH]c(=O)c(Cc3ccccc3)c(O)c2c1 | -2 | 107% | 1 | 28%
CCC(C)C(NC(=O)/C(=C\c1ccccc1)NC(=O)c1ccc(OC)cc1)C(=O)O (stereo not drawn) | -1 | -16% | 17 | 34%
CC(C)(O)C(=O)NNC(=S)Nc1cccc(C(F)(F)F)c1 | 10 | 12µM* | -4 | 13%
Cc1snc(SCc2ccc(Cl)cc2)c1C#N | 11* | 9% | 46 | 1%[0.00184 µM]
COc1cc(Cc2ccc(N)c(OC)c2)ccc1N | -4 | 63% | -12 | 11%
CC(C)(CC(=O)N1CCN(c2ccc(Cl)cc2)CC1)CC1=NS(=O)(=O)c2ccccc2N1 | -2 | 102% | -3 | 9.3µM*
Cc1c(C)n(CCc2ccccc2)c2ncnc(NCCCN(C)C)c12 | 18 | u | 28* | u
Cc1occc1C(=O)NCCCCc1ccccc1 | 23* | u | 55* | x
COc1ccc(N2CCN(C(C)C(=O)N3CCc4ccccc43)CC2)cc1 (stereo not drawn) | 5 | -14% | -19 | u
CC(=O)Nc1cccc(OCCCNC(=O)c2ccc(F)cc2)c1 | 12 | -1% | 21 | 1%
COc1ccc(C2C(C(=O)Nc3cccc(C)n3)c3ccccc3C(=O)N2C)cc1OC (stereo not drawn) | -2 | u | 55 | u
CCOC(=O)c1ccccc1NC(=O)COC(=O)CCC(=O)c1ccc(C)cc1 | x | 20% | x | -10%
O=C1C(=C2SCCCS2)CC/C1=C\c1ccc(F)cc1 | 31* | 80% | 79* | 4%
O=C(c1noc2c1CCCC2)N1CCOCC1 | 7 | 0% | 17 | 18%
COC(=O)c1ccc(OCC(=O)c2ccccc2)cc1 | 46* | 153% | 67* | x
SMILES | Cycloheximide cs | Pf growth 96h | Shiga toxin inh | Pf growth 48h
Cc1ccc(S(=O)(=O)NCc2ccccc2)cc1C(=O)NCC(C)(C)N1CCOCC1 | x | -4% | x | u
CCCc1cc(CNC(=O)C2CCC(=O)N(Cc3ccccc3OC)C2)on1 (stereo not drawn) | 3 | -23% | 4 | -9%
O=C(CCCSc1nc2ccccc2[nH]1)N1CCN(c2ccccc2)CC1 | 2 | u | 55 | u
Clc1ccsc1-c1ccc2ccccc2n1 | 57* | x | 107* | 161%
Cc1ccc(-c2cc(C(=O)NCc3ccccn3)no2)cc1 | 45* | -1% | 85* | 81%
O=C(O)c1ccc(N2Cc3ccccc3C2)cc1O | 29* | 70% | 56* | x
Oc1ccc(/C=N\Nc2cc(N3CCOCC3)nc(N3CCOCC3)n2)c(O)c1 | 1 | u | 12 | u
O=C(COc1cccnc1[N+](=O)[O-])Nc1cccc(S(=O)(=O)N2CCCCC2)c1 | 1 | 3% | -8 | 13%
O=C(O)c1ccc(COc2ccc3ccccc3c2/C=C2/NC(=O)N(Cc3ccc(F)cc3)C2=O)cc1 | 7 | 32% | 2 | 8.3µM*
Cc1ccc(N(CC(=O)N/N=C/c2cccc(Br)c2)S(C)(=O)=O)cc1 | -5 | -16% | -4 | 16%
COc1cccc2oc(-c3ccco3)cc(=O)c12 | 30* | -103% | 24 | u
CC1CCCC(NC(=O)c2ccc3c(=O)n(CC4CCCO4)c(=O)[nH]c3c2)C1C (stereo not drawn) | 2 | u | 21 | 2.6µM*
